High-throughput results as filed in PubChem.
Cycloheximide cs: affects cycloheximide protein synthesis inhibition readout, counter-screen; cell reporter, cycloheximide protein synthesis inhibition counterscreen; max response, %; 12% of 300,000 active; AID 2314; in the data active = max response mostly above about 13%, no sharp cut-off; inactive = mostly below about 14%; also: read at 38.3 µM for the half of the compounds with a filed dose; 0% is about no effect
Pf growth 96h: P. falciparum growth inhibition at 96 hour, primary screen for plastid delayed-death inhibitors; P. falciparum luciferase reporter growth, 96 h; Potency, µM (series often up to 28.7 µM), without a hit: top-dose activity change, negative = inhibition, usual class: inhibitors; 6.9% of 320,000 active; AID 504834; also: potency is read from the fitted curve at half-maximal effect; % is scaled to controls: 0 for no effect and ±100 for the full control effect
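Parasite growth measured via integrated firefly luciferase reporter in P. falciparum. Infected erythrocytes at 2% hematocrit, 0.05% parasitemia final were treated 96 hours at 37 C under 5% CO2, and luminescence was read.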
Shiga toxin inh: Shiga toxin inhibition; inhibition, % at 38.7 µM; AID 2315; 9.2% of 290,000 active; Vero cells, Shiga toxin protein synthesis inhibition reporter; in the data active = inhibition mostly above about 28%, no sharp cut-off; inactive = mostly below about 43%; also: 0% is about no effect
Pf growth 48h: P. falciparum growth inhibition at 48 hours (one generation) | AID 504832 | P. falciparum luciferase growth in erythrocytes, 48 h | 5.9% of 310,000 active | Potency, µM (series often up to 28.7 µM), for the others: at the top dose activity change, negative = inhibition, most hits filed as inhibitors; also: potency is read from the fitted curve at half-maximal effect; % is scaled to controls: 0 for no effect and ±100 for the full control effect
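Read-out is firefly luciferase luminescence from an integrated reporter in P. falciparum, so falling signal marks reduced parasite growth. Infected erythrocytes were at 2% hematocrit and 0.1% parasitemia (final) in Albumax-supplemented RPMI 1640.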
LmPK inh: LmPK (Leishmania mexicana) enzyme inhibition; purified LmPK, Kinase-Glo ATP luminescence, 1 h; Q27686; 0.37% of 290,000 active; Potency, µM (highest dose often 57.5 µM), inactives show at the top dose activity change, negative = inhibition, usual class: inhibitors; AID 1721; also: potency is read from the fitted curve at half-maximal effect; % is scaled to controls: 0 for no effect and ±100 for the full control effect
Target sequence (Q27686 whole entry, looked up): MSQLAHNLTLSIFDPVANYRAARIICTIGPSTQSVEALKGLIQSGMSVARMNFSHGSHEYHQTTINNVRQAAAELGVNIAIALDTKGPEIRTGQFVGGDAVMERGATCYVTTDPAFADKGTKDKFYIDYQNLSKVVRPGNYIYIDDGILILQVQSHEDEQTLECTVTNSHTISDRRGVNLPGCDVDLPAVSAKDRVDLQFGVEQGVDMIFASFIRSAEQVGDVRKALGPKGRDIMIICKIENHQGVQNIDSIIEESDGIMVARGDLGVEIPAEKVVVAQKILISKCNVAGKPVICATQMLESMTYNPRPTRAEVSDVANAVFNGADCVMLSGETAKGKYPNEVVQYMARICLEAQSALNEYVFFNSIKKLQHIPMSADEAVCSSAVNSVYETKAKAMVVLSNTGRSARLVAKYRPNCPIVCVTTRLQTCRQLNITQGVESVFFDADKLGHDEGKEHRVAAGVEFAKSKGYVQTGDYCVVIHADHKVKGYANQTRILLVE
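ATP generated from ADP (0.1 mM) and PEP (0.5 mM) by 0.1 nM LmPK over 1 h at room temperature (pH 7.2 imidazole buffer) was detected by coupled luciferase luminescence. Values were normalized to uninhibited and no-enzyme wells.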
The depositor's hits bear a star; [ ] = another dose, or the depositor's remark. Sampled rows, rich in hits. Any-hit rate of the full collection: about 22%. Unless noted, calls follow the shape of the dose curve; as a rule, active = well fitted inhibition curve with a large enough effect; inconclusive = small, poorly fitted or top-dose-only effect, or another doubt; inactive = no such curve, though single readings can be large or run the other way.

Screening C=CCNC1=C(Cl)C(=O)c2ccccc2C1=O returned Cycloheximide cs 1.3, Pf growth 96h 15.8%, Shiga toxin inh active, Pf growth 48h 2.94µM* and LmPK inh -11.6%.
For COc1ccc(-n2nc(C(=O)NCC(=O)N3CCC4(CC3)OCCO4)c3ccccc3c2=O)cc1OC the results were Cycloheximide cs 16.6*, Pf growth 96h 4.65µM*, Shiga toxin inh 36.9, Pf growth 48h inconclusive and LmPK inh 5.0%.
O=C(COc1coc(CN2CCN(c3cccc(Cl)c3)CC2)cc1=O)NC1CCCC1 was read as Pf growth 96h inconclusive and Pf growth 48h 9.28µM*.
c1ccc(-c2nc(-c3ccncc3)no2)cc1 was read as Cycloheximide cs 69.6*, Pf growth 96h 9.5%, Shiga toxin inh 148.1*, Pf growth 48h 42.6% and LmPK inh 14.1µM*.
O=C(C1CC1)N1N=C(C2CCCCC2)CC1(O)C(F)(F)F (configuration not stated) was read as Cycloheximide cs 0.7, Pf growth 96h 16.4%, Shiga toxin inh -12.0, Pf growth 48h -14.4% and LmPK inh 15.2%.
For COc1ccccc1NC(=O)Cc1nnc(SCC(=O)Nc2nccs2)n1C the results were Cycloheximide cs -0.8, Pf growth 96h 1.2%, Shiga toxin inh 28.6, Pf growth 48h -6.8% and LmPK inh -11.7%.
For O=C(Nc1ccccc1)C1COc2ccccc2O1 (configuration not stated) the results were Cycloheximide cs 21.7*, Pf growth 96h 39.3%, Shiga toxin inh 56.7*, Pf growth 48h 67.2% and LmPK inh -3.8%.
`CC(C)(C)n1cnc2cc(NC(=O)c3ccco3)ccc21` gave Cycloheximide cs 25.3*, Pf growth 96h 16.4%, Shiga toxin inh 61.7*, Pf growth 48h 125.3% and LmPK inh 0.9%.
`COC(=O)N1CCc2c(sc(NC(=O)C3COc4ccccc4O3)c2C(N)=O)C1` (configuration not stated) gave Pf growth 96h inconclusive and Pf growth 48h 14.7µM*.
`CC1(C)C(N(O)C(=O)Nc2ccc(Cl)cc2)N(c2ccc(Cl)cc2)C(=O)N1CC(=O)NN` (configuration not stated) gave Cycloheximide cs -2.9, Pf growth 96h 10.4µM*, Shiga toxin inh 19.7 and LmPK inh -0.9%.
Screening Cc1ccc(OCC(=O)Nc2nnc(S(=O)(=O)N3CCCCCC3)s2)cc1 returned Cycloheximide cs -4.1, Pf growth 96h inconclusive, Shiga toxin inh -6.5, Pf growth 48h 34.9% and LmPK inh 1.2%.
`CC(C)Cc1cc(C(=O)Nc2ccccc2)c2ccccc2n1` gave Cycloheximide cs 0.7, Pf growth 96h 103.7%, Shiga toxin inh -12.2, Pf growth 48h 11.5% and LmPK inh 0.8%.
O=C(c1ccccc1)c1cnc(Nc2ccc(Cl)c(Cl)c2)s1 was read as Cycloheximide cs 8.5, Pf growth 96h 70.6%, Shiga toxin inh 2.4, Pf growth 48h 14.8% and LmPK inh 1.2%.
`O=C(Nc1cccc(NC(=O)c2ncn[nH]2)c1)c1cccc(Cl)c1` gave Cycloheximide cs -1.0, Pf growth 96h inconclusive, Shiga toxin inh -7.2, Pf growth 48h 0.9% and LmPK inh 1.8%.
`CCn1ncc(C2=NOC(C(=O)Nc3cccc(O)c3)C2)c1C` (configuration not stated) gave Cycloheximide cs 6.0, Pf growth 96h inconclusive, Shiga toxin inh -1.7, Pf growth 48h inconclusive and LmPK inh -0.2%.
`COc1ccccc1C(=O)N/C(=C\c1cn(C)c2ccccc12)C(=O)NCCCN1CCOCC1` gave Cycloheximide cs 8.5, Pf growth 96h inconclusive, Shiga toxin inh 27.2, Pf growth 48h inconclusive and LmPK inh 5.6%.
For CC1CCN(c2nc3ccc(C(=O)NCCCN4CCCCC4C)cc3s2)CC1 (configuration not stated) the results were Cycloheximide cs 29.3*, Pf growth 96h 3.4%, Shiga toxin inh 34.2*, Pf growth 48h -10.5% and LmPK inh -8.5%.
COc1ccc(CCNC(=O)c2cccnc2)cc1 was read as Cycloheximide cs 0.5, Shiga toxin inh -4.5, Pf growth 48h 5.9% and LmPK inh 4.5%.
Screening O=C(NCc1ccco1)C(c1ccco1)N(Cc1cccs1)C(=O)Cn1nnc2ccccc21 (configuration not stated) returned Cycloheximide cs 19.1*, Pf growth 96h -11.1%, Shiga toxin inh 51.5*, Pf growth 48h inconclusive and LmPK inh 6.3%.
`O=C(Nc1cc(Cl)ccc1N1CCOCC1)c1ccco1` gave Cycloheximide cs -1.8, Pf growth 96h inconclusive, Shiga toxin inh -15.0, Pf growth 48h 0.6% and LmPK inh -6.5%.
For CCCC[C@]12Cc3cc(C#N)ccc3C(O1)c1c(c3cc(F)ccc3oc1=O)O2 the results were Cycloheximide cs 2.0, Pf growth 96h 1.35µM*, Shiga toxin inh inactive, Pf growth 48h -13.6%[5.75 µM] and LmPK inh -4.7%[11.5 µM].
For CCOC(=O)c1cc(C#N)c(N2CCN(C(=O)c3ccccc3)CC2)nc1C(F)(F)F the results were Cycloheximide cs -1.6, Pf growth 96h 10.4µM*, Shiga toxin inh -14.9, Pf growth 48h inconclusive and LmPK inh 0.0%.
COc1ccc(CSc2ccc(S(=O)(=O)N3CCCCC3)cn2)cc1F was read as Pf growth 96h -13.5% and Pf growth 48h 7.0%.
For O=c1[nH]c(=S)[nH]c2c1C(c1ccc(Br)cc1)c1c([nH]c(=S)[nH]c1=O)O2 the results were Cycloheximide cs 0.5, Pf growth 96h 5.6%, Shiga toxin inh -6.5, Pf growth 48h 29.7% and LmPK inh 0.0%.
For CCCCN1C(=O)c2ccc(C(=O)NC3=NCCS3)cc2C1=O the results were Cycloheximide cs 20.2*, Shiga toxin inh 33.5, Pf growth 48h -6.2% and LmPK inh 7.3%.
For NS(=O)(=O)c1ccc(CNC(=O)c2csc3c2CCCC3)cc1 the results were Cycloheximide cs -3.2, Pf growth 96h 21.1%, Shiga toxin inh 3.6, Pf growth 48h -4.7% and LmPK inh -1.0%.
Screening CC(=O)OCC(NC(=O)C(C)NC(=O)OC(C)(C)C)C1OC(n2ccc(=O)[nH]c2=O)C(OC(C)=O)C1OC(C)=O (configuration not stated) returned Cycloheximide cs 7.3 and Shiga toxin inh 4.2.
CC(=O)c1cccc(NC(=O)CCC2CCCC2)c1 was read as Cycloheximide cs 25.4*, Pf growth 96h 0.3%, Shiga toxin inh inactive, Pf growth 48h 56.3% and LmPK inh 6.8%.
For CCCCOC(=O)Nc1ccc(N2CCOCC2)cc1 the results were Cycloheximide cs 29.1*, Pf growth 96h 33.3%, Shiga toxin inh 79.9*, Pf growth 48h 393.5% and LmPK inh -1.8%.
CC(C)C[C@@H](CSc1ccccc1)N1CCN(CCc2ccccc2)CCC1=O was read as Cycloheximide cs 18.1*, Pf growth 96h inconclusive, Shiga toxin inh 29.7*, Pf growth 48h inconclusive and LmPK inh -1.6%.
